hDAT+cocaine = changed hDAT dopamine uptake under cocaine IC80, either direction, primary screen, cocaine antagonist project, cell-based, LLC-PK1 hDAT, [14C]-dopamine uptake, MLSMR | LLC-PK1 hDAT cells, [14C]-dopamine uptake with cocaine IC80; actives deviate in either direction | 1.3% of 110,000 active | B-score at 10 µM | Sodium-dependent dopamine transporter (Homo sapiens), Q01959;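 active means Z score or B-score, a plate-position-corrected score, falls beyond the plate's 99.7% confidence bounds, in either direction; inactive means both scores lie inside the 99.7% bounds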;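 further: scored against the spread of the other compound wells on the same plate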
Cav32 inh = Cav3.2 calcium influx blockers – cell-based, Fluo-4 calcium fluorescence, FDSS, MLSMR library, primary screen | Voltage-dependent T-type calcium channel subunit alpha-1H (Homo sapiens), O95180 | Cav3.2-expressing cells; active compounds read low | B-score at 10 µM | 4% of 100,000 active | AID 449739, 2010;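 active means single-dose well whose peak fluorescence ratio is a statistical outlier from its plate by either plate-standardised score or position-corrected B-score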
Target sequence (O95180 whole entry, looked up): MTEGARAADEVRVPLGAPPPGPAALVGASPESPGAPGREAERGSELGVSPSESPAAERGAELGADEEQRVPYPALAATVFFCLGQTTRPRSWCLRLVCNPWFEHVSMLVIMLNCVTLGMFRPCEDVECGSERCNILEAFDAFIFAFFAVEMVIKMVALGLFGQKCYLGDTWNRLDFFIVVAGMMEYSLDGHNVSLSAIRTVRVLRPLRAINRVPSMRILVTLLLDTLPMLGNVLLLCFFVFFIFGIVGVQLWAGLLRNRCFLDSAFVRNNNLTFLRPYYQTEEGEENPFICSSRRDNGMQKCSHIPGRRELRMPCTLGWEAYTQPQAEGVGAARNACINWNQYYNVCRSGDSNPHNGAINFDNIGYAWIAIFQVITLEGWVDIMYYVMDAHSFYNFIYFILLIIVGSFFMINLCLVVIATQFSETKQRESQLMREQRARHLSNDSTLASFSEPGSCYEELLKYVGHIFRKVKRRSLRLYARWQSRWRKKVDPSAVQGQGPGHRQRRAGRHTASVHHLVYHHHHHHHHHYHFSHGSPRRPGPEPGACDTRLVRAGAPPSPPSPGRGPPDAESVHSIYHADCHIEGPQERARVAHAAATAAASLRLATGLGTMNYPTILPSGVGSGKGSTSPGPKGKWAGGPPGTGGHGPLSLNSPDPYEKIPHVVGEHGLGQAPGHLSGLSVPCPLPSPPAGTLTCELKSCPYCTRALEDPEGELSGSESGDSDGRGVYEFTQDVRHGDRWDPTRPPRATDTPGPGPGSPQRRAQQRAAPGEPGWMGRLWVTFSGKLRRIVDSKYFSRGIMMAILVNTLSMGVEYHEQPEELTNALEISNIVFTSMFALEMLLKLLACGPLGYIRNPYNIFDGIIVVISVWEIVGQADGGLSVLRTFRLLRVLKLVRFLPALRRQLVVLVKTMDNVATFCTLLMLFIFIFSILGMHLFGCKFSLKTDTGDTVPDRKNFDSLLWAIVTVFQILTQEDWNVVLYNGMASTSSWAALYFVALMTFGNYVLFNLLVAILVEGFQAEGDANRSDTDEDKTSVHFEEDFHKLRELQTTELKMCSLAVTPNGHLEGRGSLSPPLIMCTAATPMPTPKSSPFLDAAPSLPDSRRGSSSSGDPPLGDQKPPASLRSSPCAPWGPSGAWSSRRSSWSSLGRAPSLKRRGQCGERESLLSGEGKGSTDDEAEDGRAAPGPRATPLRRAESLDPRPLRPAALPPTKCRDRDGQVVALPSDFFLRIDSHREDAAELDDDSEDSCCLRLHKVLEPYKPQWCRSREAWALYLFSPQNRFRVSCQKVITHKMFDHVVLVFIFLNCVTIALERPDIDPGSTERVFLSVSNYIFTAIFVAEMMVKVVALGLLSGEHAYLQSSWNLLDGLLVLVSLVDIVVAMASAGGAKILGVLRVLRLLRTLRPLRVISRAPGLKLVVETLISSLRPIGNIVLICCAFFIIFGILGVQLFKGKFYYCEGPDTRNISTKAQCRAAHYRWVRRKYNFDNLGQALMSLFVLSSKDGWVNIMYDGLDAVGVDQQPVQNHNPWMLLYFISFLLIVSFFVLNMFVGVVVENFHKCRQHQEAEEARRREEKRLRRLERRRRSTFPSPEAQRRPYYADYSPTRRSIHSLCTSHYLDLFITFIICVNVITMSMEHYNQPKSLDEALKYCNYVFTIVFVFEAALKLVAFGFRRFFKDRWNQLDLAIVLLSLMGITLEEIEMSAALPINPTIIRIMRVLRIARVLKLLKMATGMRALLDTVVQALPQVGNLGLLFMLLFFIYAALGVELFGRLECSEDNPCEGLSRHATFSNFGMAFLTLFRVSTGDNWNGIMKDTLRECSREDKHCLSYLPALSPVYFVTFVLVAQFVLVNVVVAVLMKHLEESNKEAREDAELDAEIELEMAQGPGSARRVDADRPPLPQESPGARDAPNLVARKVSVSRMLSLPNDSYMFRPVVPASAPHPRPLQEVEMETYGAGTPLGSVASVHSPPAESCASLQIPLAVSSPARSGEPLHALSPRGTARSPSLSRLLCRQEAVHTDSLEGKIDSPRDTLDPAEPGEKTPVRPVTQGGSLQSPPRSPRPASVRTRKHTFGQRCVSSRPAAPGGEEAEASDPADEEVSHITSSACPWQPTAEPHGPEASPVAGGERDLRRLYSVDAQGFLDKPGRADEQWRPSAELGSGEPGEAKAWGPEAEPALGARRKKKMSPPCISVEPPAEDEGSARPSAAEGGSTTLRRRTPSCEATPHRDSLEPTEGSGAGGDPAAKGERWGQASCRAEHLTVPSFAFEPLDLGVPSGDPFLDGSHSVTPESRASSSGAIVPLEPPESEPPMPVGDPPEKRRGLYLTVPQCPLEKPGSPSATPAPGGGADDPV
PLAP activator = PLAP enzyme activators, biochemical, luminescence, HTS; 1.2% of 96,000 active; AID 696, 2007; Alkaline phosphatase, placental type (Homo sapiens), P05187; activation fold at 20 µM; purified PLAP enzyme, luminescent substrate read-out; active compounds read high; in the data active means activation fold above about 2
PostGolgi yeast = phenotypic screen on post-Golgi transport, primary screen. post-Golgi transport phenotypic cell assay. 0.9% of 98,000 active. AID 739, 2007. inhibition, % at 10 µM;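 further: yeast cells grown in 1536-well plates; yeast grown about 18 h at 30C before absorbance read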
PostGolgi ctrl = growth inhibition of yeast control strain, primary screen, counter-screen for post-Golgi transport modulator project; inhibition, % at 10 µM; efflux-deficient yeast background strain, growth absorbance A615, 16 h; AID 738, 2007; 5% of 98,000 active
* hit, by the source's call; . = not tested or not shown. Shown are actives, neighbours in structure and some others; about 9.6% of the full set was active somewhere. Unless noted, no stated cut-off is given here; in the data, active means inhibition above about 30%; inactive means the rest.

SMILES	hDAT+cocaine	Cav32 inh	PLAP activator	PostGolgi yeast	PostGolgi ctrl
CC1CCCCN1C(=O)CSc1nc(N)cc(=O)[nH]1 (stereo not given)	0.0855	-0.0663	1	3.1	30.0*
C(=N\Nc1ncnc2sc3c(c12)CCC3)/c1cccs1	0.52	0.0662	1.3	19.4	34.0*
CN(C)S(=O)(=O)N1CCN(C(=O)c2ccccc2)CC1	-4.54*	0.157	0.9	-4.0	-3.4
CCN1C(=O)/C(=C2\C=Cc3ccccc3N2CC)SC1=S	0.485	0.363	0.8	-3.7	29.7
Cc1ccc2[nH]c(=O)c(CN(CCO)Cc3nnnn3CCc3ccccc3)cc2c1	1.04	0.483	1.7	21.8	4.4
CC(NC(=O)CN1CCCC1)C12CC3CC(CC(C3)C1)C2 (stereo not given)	-5.55*	0.822	0.8	0.1	6.4
COc1ccc(CN(CCC#N)C(=S)NC(=O)c2ccccc2)cc1	-0.194	2.58	1.2	10.1	7.9
COc1cc2c(cc1OC)CN(C(=O)CSc1nnc3scc(-c4ccccc4)n13)CC2	0.146	1.37	.	.	.
Cc1cc(C)nc(/N=c2/ssnc2Cl)c1	0.638	0.666	1	63.8*	53.6*
COc1ccc(C(=O)c2c(C(F)(F)F)oc3c2C(=O)c2ccccc2C3=O)cc1OC	-0.568	0.769	1.7	36.8*	26.5
COc1ccccc1Nc1nc(C2(C)CCC(=O)O2)cs1 (stereo not given)	-0.26	0.411	1	2.7	19.7
Cc1cc(NC(=O)CCC(=O)N(Cc2cccs2)C(C(=O)NC2CCCC2)c2cccnc2)no1 (stereo not given)	-1.79	1.73	1.3	1.1	0.8
O=C(C1CCC1)N1CCc2cc(S(=O)(=O)N3CCCCC3)ccc21	-0.613	-0.121	0.7	-9.2	8.0
O=[N+]([O-])c1cc(Cl)ccc1NCCNc1ncc(C(F)(F)F)cc1Cl	0.00721	0.328	0.8	-6.7	1.1
CC(C)(C)c1ccc(S(=O)(=O)CC(O)CSc2nc3c(cc2C#N)CCCC3)cc1 (stereo not given)	-0.795	-2.2	0.9	9.9	24.9
Cc1cc(N2C(=O)CC(N3CCN(C(c4ccccc4)c4ccccc4)CC3)C2=O)no1 (stereo not given)	-0.708	-1.95	1.5	4.0	3.1
CCc1nnc(NC(=O)CSc2nnc(CNc3ccc(F)cc3)n2C2CCCCC2)s1	0.0275	-1.12	1.7	-3.1	3.7
CC(=O)n1cc([C@H]2C=C(C(=O)N3CCN(Cc4ccc5c(c4)OCO5)CC3)O[C@@H](OCCCCO)C2)c2ccccc21	2.49*	-0.396	.	.	.
O=C(C#Cc1cccc([N+](=O)[O-])c1)c1ccccc1	-0.711	0.441	1	91.3*	64.1*
Cc1ccc(C(C(=O)NC2CCCCC2)N(Cc2ccco2)C(=O)Cc2c[nH]c3ccccc23)o1 (stereo not given)	0.921	-10*	1.3	10.2	28.6
COc1cccc(C(=O)N(Cc2nc(-c3ccc(C)cc3)no2)C(C)C)c1	-0.864	-0.128	1.3	1.0	15.1
N#Cc1nc(COc2ccccc2F)oc1N1CCCCCC1	-0.104	-5.93*	0.7	-8.5	24.7
CCOc1ccc(OCC)c(NC(=O)C2CCCN2S(=O)(=O)c2cccc3cccnc23)c1 (stereo not given)	0.448	0.289	1.5	5.8	26.7
COc1ccc(C2C3=C(CCCC3=O)Nc3nc(-c4cc(OC)c(OC)c(OC)c4)nn32)cc1OC (stereo not given)	4.01*	0.7	1.5	32.6*	1.1
CC1(C)C(=O)OC(c2c(F)c(F)c(F)c(F)c2F)C2(CCCCC2)C1=O (stereo not given)	-0.421	.	0.9	-19.8	2.2
CC(C)CCOc1ccc(Cl)cc1CN1CCOCC1	0.422	.	1.8	32.4*	36.5*
N#C/C(=C/c1ccc(N2CCCCCC2)o1)c1cccc(F)c1	0.212	-4.27*	0.8	-5.2	1.2
Cc1ccccc1NC(=O)C1CCCN(S(=O)(=O)c2cccc3cccnc23)C1 (stereo not given)	0.825	1.27	0.9	-6.0	30.8*
CC(NC(=O)Cn1cnnn1)C12CC3CC(CC(C3)C1)C2 (stereo not given)	-3.26*	0.407	1	17.5	14.0
CC(C)N(C(=O)CSc1nn2c(=O)c(C(C)(C)C)nnc2s1)c1ccccc1	0.719	-10.2*	1.2	9.2	3.5
